This is an account of results in PubChem BioAssay.

Values joined by “and” are separate entries in the source; they are usually repeats but may differ in a detail not shown here. Identical values can stand only once. Some structures have more than one record in an assay (separate samples or runs), and their calls can disagree. Active and inactive are the calls of the source. Unless noted, no rule for the calls is given here.

Test [1] is described as follows: signal quenchers or enhancers, Cy5 substrate/SSB – biochemical, NIH Clinical Collection, E. coli SSB, artefact control for HCV NS3 helicase inhibitor project (AID 743268). To be noted: Cy5-oligo bound E. coli SSB, fluorescence interference.
For test [2], the system named is Hepatitis C virus NS3 helicase. The test is described as follows: blockers of NS3h binding to DNA – biochemical, fluorescence polarization, NIH Clinical Collection, primary screen (AID 743270). The conditions noted are these: NS3 helicase binding to Cy5-dT15 DNA, stronger effect = higher value, concentration not given here. Background: Fluorescence polarisation rises when a labelled molecule tumbles more slowly, as on binding a larger partner.

Test [3] has as its target Single-stranded DNA-binding protein (Escherichia coli (strain K12)) (UniProt P0AGE0). The test is described as follows: SSB-ssDNA binding inhibitors – biochemical, fluorescence polarization, NIH Clinical Collection, counter-screen for HCV NS3 helicase inhibitor project (AID 743271; in the data active = inhibition above about 28%). To be noted: E. coli SSB-DNA binding, stronger effect = higher value, concentration not given here.
Test [4] is described as follows: compounds distorting NS3 helicase fluorescence signal – biochemical, NIH Clinical Collection, artefact control for HCV NS3 helicase inhibitor project (AID 743272).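 Also: HCV NS3 helicase with a Cy5 labelled single stranded DNA probe.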 To be noted: fluorescence interference counterscreen, HCV NS3 helicase assay; stronger effect = lower value. (In general: The purpose of a counterscreen is to sort out artefacts and off-target activity.)
Test [5] is described as follows: Wnt pathway potentiators raising nuclear beta-catenin – imaging, WNT3A-conditioned medium, mouse C2C12, NPC library, primary screen (AID 1117326; in the data active = nuclear beta-catenin stimulation mostly above about 4.2%, no sharp cut-off; inactive = mostly below about 10%). The conditions noted are these: stronger effect = higher value.
Test [6] is described as follows: stimulators of insulin release from INS-1E, primary screen, cell-based, 5 mM glucose, NPC library (AID 1117329;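 active = compound raises insulin release from rat beta cells at 5 mM glucose, no numeric limit stated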). To be noted: rat INS-1E insulin secretion, at 10 µM, stronger effect = higher value.
Test [7] in a line: growth inhibition of GSK3B-pretreated HCT116 cells – cell-based, CellTiter-Glo, 0.2 to 20 µM (AID 1117336;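 active = compounds lowering colon cancer cell viability after pretreatment blocking the GSK3B kinase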). The conditions noted are these: HCT116 viability after GSK3B inhibitor, at 20 µM, stronger effect = higher value. (ATP-based viability assays read luminescence as a measure of living cells.)
Test [8] in a line: inhibition of endothelial tube formation, primary screen, imaging, VEGF stimulated, CD31 staining, tube area, NPC library (AID 1117340;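 active = compound that reduces growth-factor-driven endothelial tube area in a mixed cell culture, no cutoff stated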). The conditions noted are these: VEGF-stimulated ADSC/ECFC co-culture, at 10 µM, stronger effect = higher value.
Test [9] can be described thus: GLP1 release stimulators, primary, NCI-H716, NPC library (AID 1117341;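 active = compound raises GLP1 secretion from the human gut endocrine cells, with no numeric limit stated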). The conditions noted are these: NCI-H716 cells, at 10 µM, stronger effect = higher value.
A short description of test [10]: HCT116 colon cancer cell growth inhibition, primary screen, CellTiter-Glo luminescence, NPC library (AID 1117342;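 active = compounds that lower survival of HCT116 colon cancer cells in the luminescence readout, no numeric limit stated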). The conditions noted are these: at 20 µM (top of the series).
A short description of test [11]: reduced SW480 viability measured with CellTiter-Glo, NPC library, primary (AID 1117343;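 active = compounds that lower viability of the colon cancer cells in the luminescence readout, with no numeric limit stated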). To be noted: CellTiter-Glo luminescence; at 20 µM (top of the series).
Test [12] can be described thus: NPC library primary testing for decreased DLD-1 cell viability via CellTiter-Glo (AID 1117346;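 active = compounds that lower survival of DLD-1 colon cancer cells in the luminescence readout, no cutoff given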). To be noted: DLD-1 viability, CellTiter-Glo luminescence; at 20 µM (top of the series).
The target of test [13] is 6-phosphogluconate dehydrogenase, decarboxylating (Homo sapiens) (UniProt P52209). Nature of the test: inhibition of human phosphogluconate dehydrogenase – biochemical, recombinant enzyme, NADPH absorbance, primary screen (AID 1159550;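 active = at least 20% inhibition of 6-phosphogluconate dehydrogenase activity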). To be noted: recombinant 6PGD, NADPH absorbance 341 nm; at 10 µM; stronger effect = higher value.
Test [14] in a line: EMT-state selective cytotoxicity in co-culture – imaging, PC-3E GFP, TEM4-18 mCherry, primary screen (AID 1345086;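 active = compounds killing one labelled cell type while sparing the other, by normalised counts and ratio limits, not self-fluorescent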;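 as to all read-outs here: cells exposed to compound for 72 h before imaging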;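 as to red/green cell ratio (normalised): normalised mesenchymal count divided by normalised epithelial count so high means epithelial killing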). The conditions noted are these: PC-3E GFP / TEM4-18 mCherry co-culture, imaging cell counts, at 1 µM; for red/green cell ratio (normalised): actives lie on both sides, counts scaled to control wells, 1 = unselective.
Test [15] in a line: MELAS cybrid and Rieske KO viability enhancers – cell-based, MELAS cybrids, Rieske KO mouse fibroblasts, CellTiter-Glo, primary screen (AID 1508586;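 active = mean z-score across replicates of 1.96 or higher in either the MELAS or the Rieske mutant cell line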;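 also: z relative to plate mean and SD of compound and empty wells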). The conditions noted are these: low glucose.
Test [16] has as its target NAD(+) hydrolase SARM1 (Homo sapiens) (UniProt Q6SZW1). Nature of the test: blocking NAD cleavage by SARM1 SAM-TIR – cell lysate, NAD-Glo luminescence (AID 1508614;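 active = compound whose remaining NAD level is above about 45 nM, limit read from the data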;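 also: higher remaining NAD means stronger inhibition of SARM1 NADase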). To be noted: SAM-TIR HEK293T lysate NADase, at 1 µM, stronger effect = higher value.
For test [17], the target named is Mitogen-activated protein kinase 7 (Homo sapiens) (UniProt Q13164). Nature of the test: Gal4-ERK5 driven luciferase induction – cell-based, HTS, primary screen (AID 1508626;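 active = luciferase signal above three times the same-plate solvent-only control wells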;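 also: luciferase driven by Gal4-ERK5 fusion binding five Gal4 sites before minimal TATA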). The conditions noted are these: HeLa Gal4-ERK5 transactivation, 18 h, at 5 µM, stronger effect = higher value.
A further test has as its system F380Y. Nature of the test: BK channel mutant inhibitors and activators – cell-based, U2OS BacMam, thallium flux, beta subunits, selectivity assay, profiling panel (AID 1259406;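 active = thallium flux through the channel raised or lowered by more than 3 SD from vehicle-only wells, actives on both sides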;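 also: initial slope of Thallos dye fluorescence rise after thallium is added; log ratio against the mean of 0.3% DMSO vehicle wells on the same plate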). The conditions noted are these: U2OS BacMam BK variants, at 30 µM.
Test [18] in a line: viability loss with induced miR-34 in A549 – imaging, A549 dox-inducible miR-34, nuclei and caspase counts, primary screen (AID 1347080;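 active = compounds whose cell count with miR-34 switched on is under 0.7 times the count with it off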). The conditions noted are these: A549 miR-34 inducible, Hoechst nuclei count, 48 h.
The mark [19] stands for this setting: measured here: epithelial PC-3E GFP cell survival.
[20] abbreviates: measured here: mesenchymal TEM4-18 mCherry cell survival.
Setting [21] is: MELAS cybrid survival, CellTiter-Glo 48 h, stronger effect = higher value.
Where [22] appears, read: Rieske KO mouse fibroblast survival, CellTiter-Glo 72 h.

Mitogen-activated protein kinase 7 (Homo sapiens), sequence (Q13164 whole entry, looked up, the tested form may be a part): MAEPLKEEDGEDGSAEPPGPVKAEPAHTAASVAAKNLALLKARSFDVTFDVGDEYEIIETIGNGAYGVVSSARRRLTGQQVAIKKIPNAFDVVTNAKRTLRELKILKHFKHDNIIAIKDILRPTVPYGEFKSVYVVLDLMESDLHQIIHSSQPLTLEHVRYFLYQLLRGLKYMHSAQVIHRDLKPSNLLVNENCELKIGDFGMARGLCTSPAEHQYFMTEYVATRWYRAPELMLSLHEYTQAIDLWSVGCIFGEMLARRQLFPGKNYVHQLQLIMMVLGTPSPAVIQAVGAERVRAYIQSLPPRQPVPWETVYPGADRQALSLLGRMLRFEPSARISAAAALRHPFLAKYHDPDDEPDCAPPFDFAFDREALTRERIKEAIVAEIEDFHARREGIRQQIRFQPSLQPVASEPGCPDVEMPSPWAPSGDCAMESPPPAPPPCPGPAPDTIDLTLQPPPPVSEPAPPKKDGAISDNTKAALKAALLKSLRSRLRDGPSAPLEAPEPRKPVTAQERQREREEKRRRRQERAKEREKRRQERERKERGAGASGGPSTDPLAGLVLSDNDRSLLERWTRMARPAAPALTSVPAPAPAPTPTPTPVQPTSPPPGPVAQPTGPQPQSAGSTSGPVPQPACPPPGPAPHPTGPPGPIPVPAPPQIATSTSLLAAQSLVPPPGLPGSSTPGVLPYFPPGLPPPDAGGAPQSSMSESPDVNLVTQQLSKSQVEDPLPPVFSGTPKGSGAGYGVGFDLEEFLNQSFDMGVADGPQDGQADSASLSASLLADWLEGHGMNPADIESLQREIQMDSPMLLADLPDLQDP
NAD(+) hydrolase SARM1 (Homo sapiens), sequence (Q6SZW1 whole entry, looked up, the tested form may be a part): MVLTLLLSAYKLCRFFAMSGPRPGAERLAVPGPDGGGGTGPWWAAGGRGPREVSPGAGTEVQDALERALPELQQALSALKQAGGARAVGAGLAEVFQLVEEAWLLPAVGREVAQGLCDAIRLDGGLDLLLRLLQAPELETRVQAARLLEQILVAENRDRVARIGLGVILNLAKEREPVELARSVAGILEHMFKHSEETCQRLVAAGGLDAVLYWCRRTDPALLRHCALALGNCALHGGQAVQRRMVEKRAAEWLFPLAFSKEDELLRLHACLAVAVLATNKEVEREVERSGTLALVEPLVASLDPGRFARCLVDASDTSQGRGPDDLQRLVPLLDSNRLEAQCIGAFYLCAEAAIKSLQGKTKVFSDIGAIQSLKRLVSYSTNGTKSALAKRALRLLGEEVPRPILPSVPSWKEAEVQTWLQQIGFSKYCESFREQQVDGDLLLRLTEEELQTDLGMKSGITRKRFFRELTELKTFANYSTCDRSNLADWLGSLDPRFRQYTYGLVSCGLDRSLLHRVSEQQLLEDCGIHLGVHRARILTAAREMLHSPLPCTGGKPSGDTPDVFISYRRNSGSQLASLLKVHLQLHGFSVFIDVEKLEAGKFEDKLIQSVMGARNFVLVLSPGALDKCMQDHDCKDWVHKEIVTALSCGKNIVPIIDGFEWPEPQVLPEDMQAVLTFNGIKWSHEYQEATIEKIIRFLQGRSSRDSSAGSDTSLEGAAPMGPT
6-phosphogluconate dehydrogenase, decarboxylating (Homo sapiens), sequence (P52209 whole entry, looked up): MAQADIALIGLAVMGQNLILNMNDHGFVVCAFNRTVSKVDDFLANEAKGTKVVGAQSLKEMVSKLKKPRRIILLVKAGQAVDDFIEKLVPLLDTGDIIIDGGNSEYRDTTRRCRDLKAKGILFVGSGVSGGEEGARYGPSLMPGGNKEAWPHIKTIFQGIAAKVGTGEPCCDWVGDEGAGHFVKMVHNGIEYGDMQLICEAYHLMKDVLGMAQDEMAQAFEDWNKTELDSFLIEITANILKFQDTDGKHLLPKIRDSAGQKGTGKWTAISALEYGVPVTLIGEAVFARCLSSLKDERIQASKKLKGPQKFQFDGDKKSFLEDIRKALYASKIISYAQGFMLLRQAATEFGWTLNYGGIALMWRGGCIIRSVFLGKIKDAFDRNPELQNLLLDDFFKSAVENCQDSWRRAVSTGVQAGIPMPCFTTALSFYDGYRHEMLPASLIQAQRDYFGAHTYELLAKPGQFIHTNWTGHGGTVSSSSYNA

Turning to `O=C1NC(=O)C(c2ccccc2)(c2ccccc2)N1`, the fluorescence ratio in [1] is 1.01 (inactive); in test [4], 1 (inactive). For the same molecule, the inhibition (usually the drop in the measured response relative to a control, in per cent) in test [2] is -2.27% (inactive); in [3], -2% (inactive); in [13] it was 6.59% (inactive). Besides, the nuclear beta-catenin stimulation is 0.1% (inactive) in [5] (at 10 µM) and 0.8% in [5] (stimulation, at 2 µM). In addition, in [6], the insulin secretion stimulation was -0.3% (inactive). For the same molecule, the viability decrease in test [7] was 7% (inactive). Besides, in test [8], the tube area decrease is -8.6% (inactive). The GLP1 secretion stimulation in test [9] was 3.3% (inactive). Also, the inhibition of viability in [10] was 0.15% (inactive). Further, the figures for the viability decrease (inhibition) in [11] and in [12] were 45.8% (inactive) and -0.3% (inactive), respectively. For the same molecule, the red/green cell ratio (normalised) in test [14] is 0.93 (inactive). For the same molecule, the normalised cell number was 1.07 in test [14] (setting [19]) and 0.99 in test [14] (setting [20]). In addition, the z-score in test [15] (setting [21]) is 2.18 (active) and -0.393 (inactive); in [15] (setting [22]), -1.75 and 0.128. In addition, the remaining NAD in [16] was 10 nM (inactive). Besides, the luciferase signal in test [17] is 68 AU (inactive). Further, the log fold change Tl+ flux in the test with F380Y is 0.0665 (inactive).
Take `c1ccc2c(c1)CCCC2C1=NCCN1` (stereo not given): the fluorescence ratio in [1] was 0.97 (inactive); in test [4], 0.93 (inactive). Further, the inhibition in test [2] was -4.09% (inactive); in test [3] it was -0.48% (inactive); in test [13], 19.3% (inactive). For the same molecule, the nuclear beta-catenin stimulation is 4.7% (inactive) in test [5] (at 10 µM) and -0.1% in test [5] (stimulation, at 2 µM). Further, the insulin secretion stimulation in [6] was -0.4% (inactive). In addition, the viability decrease in test [7] is -30.2% (inactive). In addition, the tube area decrease in test [8] was -9.5% (inactive). Further, the GLP1 secretion stimulation in test [9] is 0.9% (inactive). In addition, in test [10], the inhibition of viability is 0.6% (inactive). Further, the figures for the viability decrease (inhibition) in test [11] and in [12] were 11.2% (inactive) and -6.9% (inactive), respectively. Moreover, the red/green cell ratio (normalised) in test [14] was 1.32 (inactive). For the same molecule, the normalised cell number in test [14] (setting [19]) was determined as 1.03; in test [14] (setting [20]) it was 1.36. The z-score in test [15] (setting [21]) was -0.281 (inactive) and -0.833 (inactive); in test [15] (setting [22]), -0.176 and -0.558. In [16], the remaining NAD was 10 nM (inactive). In addition, the luciferase signal in test [17] was 44 AU (inactive). For the same molecule, the log fold change Tl+ flux in the test on F380Y was -0.0277 (inactive).
For the molecule `NS(=O)(=O)c1cc(C2(O)NC(=O)c3ccccc32)ccc1Cl` (stereo not given), the fluorescence ratio was 0.81 (inactive) in test [1] and 1 (inactive) in test [4]. For the same molecule, the inhibition in test [2] was -2.27% (inactive); in test [3], 1.05% (inactive); in test [13], 7.34% (inactive). Further, the nuclear beta-catenin stimulation in test [5] (at 10 µM) was 2.1% (inactive); in test [5] (stimulation, at 2 µM), 6.2%. The insulin secretion stimulation in test [6] is 0.8% (inactive). In addition, in test [7], the viability decrease was -12.6% (inactive). Further, in test [8], the tube area decrease was 2.3% (inactive). Moreover, the GLP1 secretion stimulation in test [9] is -2% (inactive). In addition, the inhibition of viability in test [10] was -5.17% (inactive). Also, the viability decrease (inhibition) was 16.8% (inactive) in [11] and -4% (inactive) in test [12]. Also, in test [14], the red/green cell ratio (normalised) is 1.08 (inactive). Besides, the normalised cell number in [14] (setting [19]) stood at 1.2; in test [14] (setting [20]), 1.3. Further, the fold change in [18] (stronger effect = lower value, cell number ratio, induced over uninduced) was 0.98 (inactive) and 0.828 (inactive) and 0.88 (inactive); in test [18] (measured here: relative caspase fold change +Dox/-Dox), 1.92 and 1.71 and 1.64. The cell count in test [18] (measured here: total cells with miR-34 induction, stronger effect = lower value) is 11100 and 8640 and 10800; in test [18] (measured here: total cells without miR-34 induction), 11400 and 10400 and 12300. In addition, the z-score in [15] (setting [21]) was -0.366 (inactive); in test [15] (setting [22]), -0.339. For the same molecule, in test [16], the remaining NAD is 10 nM (inactive). Also, the luciferase signal in test [17] is 36 AU (inactive). For the same molecule, in the test with F380Y, the log fold change Tl+ flux was -0.0172 (inactive).
